ChEMBL document CHEMBL3988442, “University of Dundee, Small-Polar-MMV Screening Library” (2021)

Columns and labels:
[1] = target: T1, Aspartate--tRNA(Asp/Asn) ligase (Mycobacterium tuberculosis (strain ATCC 25618 / H37Rv)) (UniProt P9WFW3); assay: Assay for Asp RNA synthetase-1 from Mycobacterium tuberculosis; assay type: functional; parameters: scale not given: direction of the effect not stated beside the values; conditions: 30 µM; further: in the data most compounds retested in dose-response had high values
T1 sequence (whole entry): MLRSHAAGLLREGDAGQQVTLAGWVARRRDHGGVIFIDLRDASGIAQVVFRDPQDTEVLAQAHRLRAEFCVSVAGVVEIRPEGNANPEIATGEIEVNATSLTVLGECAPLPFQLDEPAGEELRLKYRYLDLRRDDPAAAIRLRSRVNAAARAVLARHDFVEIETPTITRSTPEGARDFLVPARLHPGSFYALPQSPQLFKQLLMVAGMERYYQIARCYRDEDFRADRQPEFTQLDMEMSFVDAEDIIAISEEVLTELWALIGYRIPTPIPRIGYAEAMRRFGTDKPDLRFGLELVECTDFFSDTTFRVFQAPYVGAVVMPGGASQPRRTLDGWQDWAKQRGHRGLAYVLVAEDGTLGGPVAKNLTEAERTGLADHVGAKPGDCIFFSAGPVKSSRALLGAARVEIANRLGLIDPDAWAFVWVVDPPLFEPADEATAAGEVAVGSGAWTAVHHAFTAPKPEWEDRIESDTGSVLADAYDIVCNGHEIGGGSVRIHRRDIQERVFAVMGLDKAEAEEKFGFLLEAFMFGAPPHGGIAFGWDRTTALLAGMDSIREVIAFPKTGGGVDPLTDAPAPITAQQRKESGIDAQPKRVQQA

[2] = target: Shiga toxin 2 (Escherichia coli O157:H7) (UniProt P09385+P09386); assay: E. coli 0.157:H7 Shiga Toxin SOP - stx2 screening assay; assay type: functional; parameters: scale not given: direction of the effect not stated beside the values; conditions: 30 µM

SMILES	Percent Effect [1] [%]	Percent Effect [2] [%]
CN(C)[C@@H]1CCN(C(=O)c2ccsc2)[C@H]1Cc1cnn(C)c1	-0.691	-4.3
CCc1nc(C2CCCN2Cc2nccn2Cc2ccccc2)no1 (configuration not stated)	-2.22	12.2
COc1ccccc1C(O)CNC(=O)Nc1ncccc1C (configuration not stated)	-3.63	8.45
Cc1nc2ccnn2c(C)c1CCC(=O)N1CCC(C(N)=O)CC1	0	13.3
Cc1ccc([C@@H]2CN(C(=O)c3csc(C)n3)C[C@H]2NC(=O)C2CC2)cc1	-3.36	15.2
CCc1nc(NCC(=O)N2CCOCC2)c2c(n1)c(C)nn2CC	-2.73	-15.5
O=C(C1CC=CC1)N1C[C@@H]2[C@@H](C1)OCC(=O)N2Cc1cccnc1	1.21	-12.2
O=C(Cc1ccccc1Cl)N1CCCC(n2cncn2)C1 (configuration not stated)	-1.83	-37.6
N#Cc1cccc(S(=O)(=O)NC2CCN(Cc3ccccc3)C2=O)c1 (configuration not stated)	-1.89	8.07
O=C(c1ncccn1)N1C[C@H]2CCC[C@@]2(COCC2CCOCC2)C1	-6.49	-2.7
CC(NC(=O)C1=NN(C)C(=O)CC1)c1ccc(Cl)cc1Cl (configuration not stated)	-11.1	-19.3
O=C(CCc1cccnc1)N(Cc1ccsc1)CC1CCCO1 (configuration not stated)	-1.24	-0.116
N#Cc1ccnc(N2CCN(C(=O)Cc3ccc4c(c3)CCO4)CC2)c1	0.144	6.14
Cc1csc(N2CCCN(C(=O)c3c(C)oc(C)c3C)CC2)n1	-1.31	-3.9
CCOc1cc(F)ccc1NS(=O)(=O)c1cc(C)c(C(=O)O)s1	1.85	-9.96
Clc1ccccc1C1(c2ccnc(CC3CC3)n2)CCNCC1	-0.0892	-10.7
CCNc1cc2c(nn1)CCN(C(=O)c1cc3nc(C)ccc3o1)C2	-4.95	-51.6
N#Cc1ccc(OCCCN2CCc3cncnc3C2)cc1	-3.6	-20.7
Cc1nc(C2CCN(C(=O)c3ccc(=O)n(C)c3)CC2)c2sccn12	3.56	-17.4
Cc1nc(C)n(CC2CN(c3ccc(C#N)cn3)CCO2)n1 (configuration not stated)	2.39	19.5
N#Cc1ccccc1CN1C[C@@H]2CC[C@H](C1)N(CC1CC1)C2=O	2.11	-9.72
Cn1cc(CN2CC3(CCN(C(=O)c4ccoc4)C3)C2)cn1	-2.07	-8.68
COc1cc(C(C)=O)ccc1OCC(=O)N(C)Cc1cnn(C)c1	-4.92	0.928
Cc1cnn(CC2CN(CCN3CCCC3=O)CCO2)c1 (configuration not stated)	-4.53	8.14
O=C(CCOc1ccccc1)N1CCC(Nc2cccnn2)CC1	4.24	6.7
c1ccc(-n2nnnc2CN2CCCC(Cn3cncn3)C2)cc1 (configuration not stated)	2.98	6.15

SMILES	Percent Effect [1] [%]	Percent Effect [2] [%]
CN(C)C(=O)N1C[C@@H]2CC[C@H](C1)N(C(=O)CCCn1cncn1)C2	1.35	4.19
Cn1c(CN2CCCC2)nnc1C1CCCN(C(=O)C2CCOCC2)C1 (configuration not stated)	2.71	-6.15
Cc1cnn(CC(C)NCc2ccc(OCc3ccncc3)cc2)c1 (configuration not stated)	-0.0437	-25.9
COCCN1CCc2cc(C(=O)N(C)C)c(NC(C)C)nc2CC1	-1.31	-20
Cc1nc(Cn2nc(C3CCNCC3)n(Cc3ccccc3)c2=O)no1	-2.53	-3.49
CC(C)c1nccn1C1CCCN(C(=O)c2cnn(C)c2C2CC2)C1 (configuration not stated)	-1.74	28.9
Cc1nc(N2CCCC2)nc2c1CCN(C(=O)CC1CC1)CC2	-1.6	-20.8
CCN1CCN(C(=O)CCc2c(C)noc2Cl)CC1	0.983	28.8
Cc1ccc(CC(=O)NC(C)C(=O)N2CCS(=O)(=O)CC2)cc1 (configuration not stated)	0.123	1.85
COc1ccccc1N1CCC(CNCc2cccc(C#N)c2)C1 (configuration not stated)	13.3	2
CNC(=O)N1CCc2cc(C(=O)N(C)C)c(NCC3CC3)nc2CC1	1.99	-3.46
Cc1ccc(NC(=O)N(C)Cc2cnn(C)c2)cc1OCC(F)F	5.84	-4.22
CCn1cc(N2Cc3nc(N4CCOCC4)ncc3C2=O)cn1	-3.92	-20.5
Cc1nc(CNC(=O)NCC(O)c2cccc(Cl)c2)cs1 (configuration not stated)	1.01	-16.9
Cc1ccc2c(c1)OCCCC2NCc1nnc2n1CCCCC2 (configuration not stated)	-4.58	3.72
COc1ccc2c(c1)C1(CCN(Cc3ccoc3)CC1)N(C)CC2	0.685	-9.8
CCC1c2ccsc2CCN1C(=O)NCCNc1ncccn1 (configuration not stated)	-3.52	10.9
CCc1ncncc1C(=O)N1CCN(Cc2c(C)noc2C)CC1	0.0281	36.8
CNc1nc2c(s1)C(=O)CN(C(=O)NCc1ccccc1)C2	1.63	-6.79
O=C(NCC1CCN(Cc2ccsc2)CC1)NC1CC1	4.04	-10.9
Cc1cc(-c2cnn(CCNC(=O)c3cccnc3)c2C2CC2)on1	0.491	-2.62
Cc1cc(CN2CCCC2Cn2cncn2)no1 (configuration not stated)	-4.72	-0.0947
CN(C)CCNC(=O)c1ccc(OC2CCN(S(C)(=O)=O)CC2)c(Cl)c1	1.85	-25.9
NC(=O)C1CN(C(=O)Nc2ccccc2N2CCCCCC2)CCO1 (configuration not stated)	0.991	7.25
CC(C)N1CC(C(=O)NCc2ccnc(-n3cccn3)c2)CC1=O (configuration not stated)	-0.3	-49.1
